PubChem BioAssay (EPA / NIEHS)
Records with an inconclusive call do not appear. Active and inactive are the calls of the source. The calls were made as follows, unless noted: active = hit-call score of the fitted dose curve at least 0.9, where 1 is the maximum; inactive = score below 0.9.

Legend:
[1] = CCTE_Mundy_HCI_Cortical_Synap_Neur_Matur_SynapseCount: CCTE's Synaptogenesis and Neurite Maturation Assay in rat cortical cells for Synapse Count, Mundy Lab (AID 2284218)
How it was run: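 Rat primary cortical cultures, AraC at DIV 5, chemical dosing DIV 7 to DIV 12 (288.33 h). Fixed cells stained for MAP2, synaptophysin and Hoechst; synapses per neuron counted by high-content imaging, loss of signal versus DMSO.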

[2] = CCTE_Mundy_HCI_Cortical_Synap_Neur_Matur_CellBodySpotCount: CCTE's Synaptogenesis and Neurite Maturation Assay in rat cortical cells for Cell Body Spot Count, Mundy Lab (AID 2284223)
How it was run: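 Chemicals were applied to AraC-treated rat primary cortical cells at DIV 7 and measured at DIV 12. Fixed cells were labelled for MAP2, synaptophysin and nuclei, and high-content imaging gave cell body synaptophysin spot counts per neuron relative to DMSO.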

[3] = CCTE_Mundy_HCI_hNP1_Pro_ResponderAvgInten: CCTE's Proliferation Assay in human neuroprogenitor cells, Mundy Lab (AID 2284224; active = hit-call score of the fitted dose curve at least 0.9, where 1 is the maximum)
How it was run: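 Proliferation was scored as BrdU labelling intensity in human neural progenitors derived from WA09 embryonic cells, measured 26.25 hours after chemical dosing. Activity was fitted relative to DMSO.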

[4] = UKN2_HCS_IMR90_cell_viability: Viability Assessment in the University of Konstanz (UKN) Leist Lab Neural Crest Cell Migration Assay in human induced IMR90 Pluripotent Stem Cells (UKN2) (AID 2284233);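 also: viability of neural crest cells differentiated from IMR90 iPSC measured by calcein-AM fluorescence imaging; cells exposed to compound for 24 h after a 24 h migration phase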
How it was run: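 Human IMR90-derived neural crest cells were allowed to migrate for 24 h into a cell-free zone, then exposed to test chemicals for 24 h. Calcein-AM and Hoechst staining with high-content imaging gave viability, analysed against DMSO baseline.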

[5] = CCTE_Mundy_HCI_Cortical_NOG_NeuronCount: CCTE's Neurite Outgrowth Assay in rat cortical cells for Neuron Count, Mundy Lab (AID 2284236; active = hit-call score of the fitted dose curve at least 0.9, where 1 is the maximum;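 also: neurons counted by imaging betaIII-tubulin and Hoechst stained cortical cells; cells exposed to compound for about 48 hours before fixation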)
How it was run: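 Read-out: neuron number by high-content imaging of betaIII-tubulin (Alexa Fluor-488) and Hoechst-labelled rat primary cortical cells.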

[6] = CCTE_Mundy_HCI_Cortical_NOG_BPCount: CCTE's Neurite Outgrowth Assay in rat cortical cells for Branch Point Count, Mundy Lab (AID 2284237)
How it was run: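 Measured 50.33 h after dosing, this morphology endpoint uses rat primary cortical cultures labelled for betaIII-tubulin. Branch points are quantified by high-content imaging, with DMSO as negative control and baseline.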

[7] = CCTE_Mundy_HCI_hNP1_Casp3_7: CCTE's Caspase-Glo 3/7 Assay in human neuroprogenitor cells for Apoptosis, Mundy Lab (AID 2284240)
How it was run: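 Apoptosis is scored by activated caspase-3/7 luminescence in WA09-derived neural progenitor cells, measured 26.5 h after chemical dosing. Values represent gain of signal relative to DMSO vehicle.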

[8] = CCTE_Mundy_HCI_hNP1_CellTiter: CCTE's Cell Titer-Glo 2 Assay in human neuroprogenitor cells for Viability, Mundy Lab (AID 2284241; active = hit-call score of the fitted dose curve at least 0.9, where 1 is the maximum)
How it was run: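 Human neural progenitor cells (hNP1, WA09-derived) were plated on poly-L-ornithine/laminin and grown 40 to 44 hours at 37 °C, 5% CO2 before chemical addition. Twenty-four hours later, ATP was measured by CellTiter-Glo luminescence; loss of signal versus DMSO indicates reduced viability.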

[9] = CCTE_Mundy_HCI_Cortical_Synap_Neur_Matur_NeuronCount: CCTE's Synaptogenesis and Neurite Maturation Assay in rat cortical cells for Neuron Count, Mundy Lab (AID 2284242; active = hit-call score of the fitted dose curve at least 0.9, where 1 is the maximum)
How it was run: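 Rat primary cortical cells, AraC added at DIV 5, dosed with media change from DIV 7 to DIV 12. Fixed, Hoechst-stained and immunolabelled for MAP2 and synaptophysin; neuron number counted by high-content imaging, loss fitted versus DMSO.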

[10] = IUF_NPC2c_oligodendrocyte_migration_120hr: Leibniz Research Institute for Environmental Medicine (IUF) 120-hour Neural Progenitor Cell Migration Assay for Oligodendrocyte Migration (NPC2c) (AID 2284297);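 also: O4-positive oligodendrocyte migration distance divided by radial glia migration distance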
How it was run: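 Using fetal brain neural progenitor spheres differentiating in N2 medium at 37C, compounds were present for 120 h. Oligodendrocyte migration distance, normalized to radial glia migration, was measured from imaged O4 staining.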

[11] = IUF_NPC2a_radial_glia_migration_120hr: Leibniz Research Institute for Environmental Medicine (IUF) 120-hour Neural Progenitor Cell Migration Assay for Radial Glia Migration (NPC2a) (AID 2284298)
How it was run: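 Exposure of 0.3 mm primary hNPC spheres runs day 0 to 120 h with a half-volume medium change at day 3. Fixed cells get Hoechst staining; high-content analysis of nuclear positions yields radial glia migration distance per well, compared against DMSO controls.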

[12] = IUF_NPC2b_neuronal_migration_120hr: Leibniz Research Institute for Environmental Medicine (IUF) 120-hour Neural Progenitor Cell Migration Assay for Neuron Migration (NPC2b) (AID 2284300)
How it was run: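 Fetal human NPC spheres migrate on PDL/laminin during 120 h compound treatment; neuronal migration distance, glia-normalized, scored versus DMSO control.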

[13] = IUF_NPC3_neuronal_differentiation_120hr: Leibniz Research Institute for Environmental Medicine (IUF) 120-hour Neuronal Differentiation Assay (NPC3) (AID 2284301)
How it was run: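 Single 0.3 mm neurospheres from human fetal cortex were plated in differentiation medium containing test compound. Medium was half-replaced on day 3. After 120 h cells were fixed, immunostained and imaged, and neuronal fraction was scored against DMSO control.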

[14] = IUF_NPC4_neurite_length_120hr: Leibniz Research Institute for Environmental Medicine (IUF) 120-hour Neuronal Morphology Assay for Neurite Length (NPC4) (AID 2284302)
How it was run: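 Read-out is mean neurite length in µm of TUBB3-positive neurons, skeletonized from high-content fluorescence images after 120 h. Single 0.3 mm primary human neural progenitor spheres differentiated on poly-D-lysine/laminin under continuous compound exposure; DMSO was baseline.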

[15] = IUF_NPC5_oligodendrocyte_differentiation_120hr: Leibniz Research Institute for Environmental Medicine (IUF) 120-hour Oligodendrocyte Differentiation Assay (NPC5) (AID 2284304; active = hit-call score of the fitted dose curve at least 0.9, where 1 is the maximum;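 also: primary human fetal neural progenitor spheres plated to migrate and differentiate; share of O4-positive cells among Hoechst nuclei found by CNN image analysis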)
How it was run: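 After plating on poly-D-lysine/laminin, fetal-derived hNPC spheres differentiated for 120 h at 37C in compound-containing N2 medium, refreshed by half on day 3. O4 immunostaining over Hoechst nuclei in the migration zone gave oligodendrocyte percentage relative to DMSO.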

[16] = IUF_NPC4_neurite_area_120hr: Leibniz Research Institute for Environmental Medicine (IUF) 120-hour Neuronal Morphology Assay for Neurite Area (NPC4) (AID 2284305; active = hit-call score of the fitted dose curve at least 0.9, where 1 is the maximum)
How it was run: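 Neurite area is read out as the mean pixel area, excluding nuclei, of skeletonized TUBB3-positive neurons imaged after 120 h. Primary human neural progenitor spheres differentiated on poly-D-lysine/laminin with compound present from day 0. Activity was referenced to DMSO controls.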

[17] = IUF_NPC2-5_cytotoxicity_72hr: Cytotoxicity Assessment at 72 hours in the Leibniz Research Institute for Environmental Medicine (IUF) Neural Progenitor Cell Migration and Differentiation Assay for Cytotoxicity (NPC2-5) (AID 2284306; active = hit-call score of the fitted dose curve at least 0.9, where 1 is the maximum;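 also: LDH release into supernatant measured by resorufin fluorescence marking membrane damage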)
How it was run: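 Membrane integrity loss was scored from fluorescence (RFU) of resorufin generated by LDH in culture supernatant, 72 h after dosing. Differentiating human progenitor spheres received seven serial compound concentrations alongside a solvent control.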

[18] = IUF_NPC2-5_cytotoxicity_120hr: Cytotoxicity Assessment at 120 hours in the Leibniz Research Institute for Environmental Medicine (IUF) Neural Progenitor Cell Migration and Differentiation Assay (NPC2-5) (AID 2284307; active = hit-call score of the fitted dose curve at least 0.9, where 1 is the maximum)
How it was run: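 Membrane-integrity loss is quantified by LDH in supernatant after five days of exposure of migrating, differentiating human fetal NPC spheres; seven serially diluted concentrations are tested with DMSO kept at or below 0.1%.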

[19] = IUF_NPC2-5_cell_number_120hr: Cell Number Assessment at 120 hours in the Leibniz Research Institute for Environmental Medicine (IUF) Neural Progenitor Cell Migration and Differentiation Assay (NPC2-5) (AID 2284308);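 also: count of Hoechst-stained nuclei in migration zone around plated human neural progenitor spheres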
How it was run: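 Seven-point serial dilutions plus solvent control were applied to plated 0.3 mm hNPC spheres at differentiation start, with medium half-replaced at day 3. Nuclei positive for Hoechst in the migration zone were enumerated at 120 h.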

[20] = IUF_NPC2-5_viability_120hr: Viability Assessment at 120 hours in the Leibniz Research Institute for Environmental Medicine (IUF) Neural Progenitor Cell Migration and Differentiation Assay (NPC2-5) (AID 2284312)
How it was run: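 Alamar blue resorufin fluorescence read after 5 days of differentiation, with compound present from day 0 and replenished at day 3. Primary hNPC spheres on laminin-coated plates, 37C; seven concentrations plus solvent control, fitted against DMSO.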

[21] = CCTE_Mundy_HCI_iCellGluta_NOG_NeuriteLength: CCTE's Neurite Outgrowth Assay in iCellGluta cells for Neurite Length, Mundy Lab (AID 2284318; active = hit-call score of the fitted dose curve at least 0.9, where 1 is the maximum)
How it was run: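 Automated high-content imaging of betaIII-tubulin (Alexa Fluor-488) and Hoechst-stained cells gave neurite length, normalized to the DMSO baseline.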

[22] = IUF_NPC1_cytotoxicity_72hr: Cytotoxicity Assessment at 72 hours in the Leibniz Research Institute for Environmental Medicine (IUF) Neural Progenitor Cell Proliferation Assay (NPC1) (AID 2284332; active = hit-call score of the fitted dose curve at least 0.9, where 1 is the maximum;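 also: rising LDH signal means more cytotoxicity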)
How it was run: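 Human fetal neural progenitor spheres (0.3 mm) in EGF/FGF proliferation medium, 37C, exposed 72 h without renewal. LDH release in supernatant read by resorufin fluorescence; gain of signal scored relative to dynamic range.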

[23] = CCTE_Mundy_HCI_iCellGluta_NOG_NeuronCount: CCTE's Neurite Outgrowth Assay in iCellGluta cells for Neuron Count, Mundy Lab (AID 2284340; active = hit-call score of the fitted dose curve at least 0.9, where 1 is the maximum;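 also: cells fixed about 48 h after compound addition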)
How it was run: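 Neuron count read by automated high-content imaging of Hoechst 33342 and betaIII-tubulin/Alexa Fluor-488 labelling in human iPSC glutamatergic neurons. Activity fitted relative to DMSO.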

[24] = CCTE_Mundy_HCI_iCellGluta_NOG_NeuriteCount: CCTE's Neurite Outgrowth Assay in iCellGluta cells for Neurite Count, Mundy Lab (AID 2284342; active = hit-call score of the fitted dose curve at least 0.9, where 1 is the maximum;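 also: chemical exposure about 48 hours starting 2 hours after plating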)

Measured: outcome

CC(=O)N[C@@H](CC(=O)O)C(=O)O
inactive: [1] | [2] | [3] | [4] | [5] | [6] | [7] | [8] | [9] | [10] | [11] | [12] | [13] | [14] | [15] | [16] | [17] | [18] | [19] | [20] | [21] | [22] | [23] | [24]
